# Compound activity: PubChem BioAssay, Broad Institute
# CSC inhib: cancer stem cell inhibition | inhibition, % at 7.5 µM | cancer stem cell-like cells viability, luminescence | 300,000 tested, 1.1% active; in the data active = inhibition above about 75%; inconclusive = no clear call, values can overlap the other calls; tested in HMLE shEcad cells
# PfHsp90 set2: reduces growth (ATP signal) of yeast expressing P. falciparum Hsp90 | AID 504621 | inhibition, % at 9.4 µM | S. cerevisiae expressing PfHsp90, BacTiter-Glo ATP, 48 h; yeast lacking PDR1 and PDR3 efflux regulators | 310,000 tested, 0.32% active;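 active = every replicate shows inhibition above about 80%, whatever the replicate mean, limit read from the data; inconclusive = mean inhibition reaches the set limit but some replicate falls short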;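 also: 0% = DMSO neutral controls and 100% = 20 µM radicicol positive controls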
# Calb FLC: C. albicans growth modulation with fluconazole; growth inhibition, % (no concentration beside the values); C. albicans CaCi-2 (fluconazole-resistant clinical isolate) + fluconazole, Alamar Blue growth, 48 h; AID 1979; 300,000 tested, 0.57% active;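 active = growth inhibition above about 58% in most replicates, limit read from the data, passing the limit was not always enough; inconclusive = exactly half the replicates above a set limit; inactive = most replicates below a set limit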;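 also: all wells also contain fluconazole at 8 µg/ml as a sub-toxic cotreatment; 0% = median of DMSO wells and 100% = median of geldanamycin control wells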
# Shn3 inh set2: inhibitors of Schnurri-3 3'UTR reporter in osteoblasts; inhibition, % at 12.5 µM; AID 588674; 360,000 tested, 0.52% active; Clone20 osteoblast Shn3 3'UTR firefly luciferase, 24 h;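 active = mean inhibition of at least 75% with every replicate also reaching 75%; inconclusive = mean inhibition at least 75% but some replicate below; inactive = mean inhibition below 75%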;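 also: 0% = median of neutral control wells and 100% = pilot-screen positive control compound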
# Beta cell apopt: blocks beta cell apoptosis; INS-1E cytokine-induced death, ATP luminescence, 48 h; percent of positive-control rescue, neutral wells zero; protection from apoptosis, % (no concentration beside the values); 300,000 tested, 0.8% active;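 active = Every replicate reaches about 75%, or at least half do and their mean reaches it too, limit read from the data; inconclusive = At least half of replicates reach the limit but their mean does not; inactive = Under half of replicates reach the limit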;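 also: 0% = cytokine-treated negative control wells and 100% = positive control rescue; higher means more ATP so stronger rescue from cytokine killing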
# An asterisk follows results filed as active; ? = inconclusive; . = no result given. The list is not random: actives were taken first. Their share in the collection is about 2.2%.
SMILES,CSC inhib,PfHsp90 set2,Calb FLC,Shn3 inh set2,Beta cell apopt
COc1ccc(C(CNC(=O)C(C)Oc2ccc(Br)cc2)N2CCCCC2)cc1 (stereo not given),.,-33,.,-14,3
CSCCC(NS(=O)(=O)c1ccccc1F)C(=O)Nc1ccncc1 (stereo not given),-4,4,.,5,2
CCOC(=O)c1ccc(NC(=O)Cn2ncc(Cl)c(Cl)c2=O)cc1,90*,-15,64,98*,8
Cc1[nH]n(C2=NCCS2)c(=O)c1N=Nc1cccc(C(F)(F)F)c1,50,-35,22,27,94*
COc1ccc(C(=O)/C=C/C(=O)N(Cc2ccc3c(c2)OCO3)C(C(=O)NC2CCCCC2)c2ccncc2)c(O)c1 (stereo not given),-7,4,-14,-7,10
COc1cc(NC2CCCCC2O)c2nc(-c3ccc(Cl)cc3)ccc2c1 (stereo not given),?,-30,-4,-14,80*
CN(C)c1ncnc2c1ccn2C1OC(CO)C(O)C1O (stereo not given),.,-15,.,88*,.
CC(Sc1ncn[nH]1)C(=O)Nc1ccc(Cl)cn1 (stereo not given),-6,11,.,2,-3
CSC(=S)N/N=C(\C)c1ccccc1,9,27,-31,-9,20
COc1ccc(CCNC(=O)N2c3ccccc3Sc3ccccc32)cc1,24,-7,19,61,7
CCN1C(=O)[C@@H]2[C@@H](c3ccc(-c4ccc(C(C)=O)cc4)c(OC)c3)N3CCCC[C@@]3(C(=O)OC)[C@@H]2C1=O,7,11,11,10,13
CN(C1CCCCC1)S(=O)(=O)c1ccc(-c2ccccn2)s1,.,.,-11,-10,.
CC(C)c1ccc(NC(=O)Nc2nc(C(N)C3CCCCC3)cs2)cc1 (stereo not given),.,.,.,97*,.
Cc1c(C(=O)OC2CCCC2)[nH]c2c1C(=O)CC(c1ccco1)C2 (stereo not given),64,-33,5,90*,43
O=C(Nc1ccncc1)c1ccc(Cl)cc1,-12,0,-1,23,1
COc1cc(OC)cc(-c2sc3ccc(OC)cc3c2C#CC(C)(C)O)c1,-6,-18,.,-32,-9
Clc1ccccc1Cn1c(/C=C/c2ccco2)nc2ccccc21,112*,-22,28,2,-6
O=C(Nc1ccc(Cl)c(Cl)c1)Nc1nccs1,95*,-159,64,51,19
CCCC(C(=O)NC1=NCCS1)c1ccccc1 (stereo not given),.,0,?,-4,-3
C#CCOCCOCCOCCNc1nc(N2CCN(C(=O)CCCCCCCCCCNC(=O)[C@H](CCCCN)n3cc(CCO)nn3)CC2)nc(N2CCN(C(=O)CCCCCCCCCCNC(=O)[C@H](CCCN=C(N)N)n3cc(C[C@@H](C)CC)nn3)CC2)n1,135*,25,.,52,63
COc1ccc(Cc2nnc(N/N=C/c3ccc(O)cc3)[nH]c2=O)cc1OC,102*,45,5,88*,99*
O=C(CCNC(=O)c1ccc([N+](=O)[O-])cc1)NC1CCCCCC1,-11,-20,.,-39,0
CC(=O)c1sc(NC(=O)CCS(=O)(=O)c2ccccc2)nc1C,-9,-5,86*,4,-39
O=C(/C=C/NCc1cccnc1)c1ccc(-c2ccccc2)cc1,3,?,-4,-37,-4
Cc1ccc(-c2cn(-c3ccc(OC(F)F)cc3)c3[n+]2CCCCC3)cc1,-2,5,?,88*,100*
SMILES,CSC inhib,PfHsp90 set2,Calb FLC,Shn3 inh set2,Beta cell apopt
Cc1cc(C)nc(SC2=CS(=O)(=O)c3ccccc32)n1,44,38,-9,32,-36
Cc1cc(C)c(O)c(-c2cc(C(=O)Nc3ccc(S(=O)(=O)N4CCOCC4)cc3)[nH]n2)c1,88*,2,-11,91*,.
CCOC(=O)c1sc(NNC(=O)c2ccc(C)cc2)nc1C,3,-8,5,-5,-4
CN(C)CCNC(=O)/C(=C/c1ccc(-c2ccc(Cl)cc2)o1)NC(=O)c1ccccc1,21,-1,-13,-1,0
COc1ccc(C(CCNC(C)c2ccccc2)C(C)C)cc1 (stereo not given),4,.,-4,-10,6
COc1cccc(C(=O)Oc2c(CN3CCOCC3)cc(Cl)c3cccnc23)c1,-8,.,104*,76,90*
CCOC(=O)Cc1csc(N/N=C/c2cccc([N+](=O)[O-])c2)n1,-9,2,-1,-6,4
CC(=O)C1=CCC(c2ccccc2)N(S(=O)(=O)c2ccc(Cl)cc2)C1 (stereo not given),.,.,.,-3,.
CCOc1ccc(S(=O)(=O)N(C)CC(=O)NCc2ccco2)cc1,0,-10,1,-11,2
Brc1ccc(/C=C/C=N/Nc2nc3ccccc3s2)cc1,12,.,99*,-55,4
O=C(/C=C/c1ccccc1)NCc1cccnc1,5,7,-6,-12,-1
COc1ccc(NS(=O)(=O)c2ccc(C(=O)N3CCCCCC3)cc2)cc1,-19,-1,.,82*,7
COc1ccccc1C(=O)Nc1nc2ccccc2s1,105*,29,-12,80,46
COc1ccc(/C=N/Nc2nccnc2Cl)c(OC)c1,-1,13,-11,-112,-8
CC(SCc1ccccc1)C(=O)Nc1ccc(F)cc1 (stereo not given),-16,.,2,7,0
COc1cc(C(C)=O)ccc1OC(=O)N1CCOCC1,.,.,.,-9,.
CCCSCCCNC(=O)CN1C(=O)COc2ccc(S(=O)(=O)N3CCCC3)cc21,.,-9,-6,7,.
CCOC(=O)c1ccc(-c2ccc3ncnc(NCc4csc(C)n4)c3c2)o1,.,.,.,24,.
CCOC(=O)N1CCN(C(=O)c2cc(COc3ccc4ncccc4c3)on2)CC1,-6,-1,44,?,55
N#Cc1ccc(-c2ccc(OCC(=O)Nc3cccnc3)cc2)cc1,-12,21,-12,89*,-6
O=S(=O)(c1ccc(Cl)c(Cl)c1)c1snnc1-c1ccccc1,.,53,95*,?,.
CCOc1ccccc1NC(=O)C(=O)CC(=O)c1ccc(OC)cc1,-8,16,-4,-9,8
O=C(OCn1ncc(Cl)c(Cl)c1=O)c1ccc(C(F)(F)F)cc1,.,52,106*,95*,.
Oc1ccc(/C=N/Nc2ncc(Br)cn2)c(O)c1,91*,-20,2,63,87*
COc1ccc(-n2c(O)c(/C=N/NS(=O)(=O)c3ccc(C)cc3)c3ccccc3c2=O)cc1OC,12,-6,-10,-1,-10
O=C(N/C(=C/c1ccc(Cl)cc1)c1nc2ccccc2[nH]1)c1ccco1,-8,-10,2,6,2
CCOC(=O)c1c2c(n(Cc3ccccc3)c1C)C(=O)C(=O)c1ccccc1-2,.,2,.,89*,.
